# Bst PK mod: Pyruvate Kinase; Potency, µM; hit rate 1.2% among 51,000; purified pyruvate kinase, luminescence ATP production; ribose 5-phosphate activator present at AC10; in the data active means potency below about 11 µM; inconclusive means mostly about 12 µM to 25 µM;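 the screen sought inhibitors and activators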;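 further: scaled between full activation by ribose 5 phosphate and full inhibition by luteolin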
# HEK293 cAMP ctrl: qHTS Assay for Agonists of the Thyroid Stimulating Hormone Receptor: Activators of Intracellular cAMP Concentrations in Parental HEK 293. AID 938, 2007. hit rate 2.5% among 73,000. Potency, µM (doses to about 57.1 µM), for inactives: top-dose activation, actives largely listed as activators. parental HEK293 CNG cAMP sensor, membrane potential fluorescence; active means well fitted activation curve with a large enough effect; inconclusive means small, poorly fitted or top-dose-only effect; inactive means no such curve, though single readings can be large or run the other way; further: % of control where 0% means no effect; nearly all actives have a fitted effect of over 55% in size
#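 Parental HEK 293 cells stably expressing a modified CNG channel (no TSHR) report cAMP rise as membrane depolarization. Membrane potential dye with 100 uM RO 20-1724 was loaded for 60 min at room temperature, then compound added for 30 min; fluorescence read at 590 nm.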
# TSHR ag: qHTS Assay for Agonists of the Thyroid Stimulating Hormone Receptor; Potency, µM (titrated, usually from 57.1 µM), for inactives: at the top dose activation, hits mostly activators; HEK293-CNG-TSHR cells (CNG channel as cAMP sensor), membrane potential dye, cAMP; Thyrotropin receptor (Homo sapiens), P16473; hit rate 0.48% among 73,000; active means well fitted activation curve with a large enough effect in the main read-out, with a control signal flat, not every such curve was filed as active; inconclusive means small, poorly fitted or top-dose-only effect, or a change in a side signal; inactive means no such curve, though single readings can be large or run the other way; % of control where 0% means no effect;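 further: the control signal comes from parental cells without the receptor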
# Target sequence (P16473 whole entry, looked up): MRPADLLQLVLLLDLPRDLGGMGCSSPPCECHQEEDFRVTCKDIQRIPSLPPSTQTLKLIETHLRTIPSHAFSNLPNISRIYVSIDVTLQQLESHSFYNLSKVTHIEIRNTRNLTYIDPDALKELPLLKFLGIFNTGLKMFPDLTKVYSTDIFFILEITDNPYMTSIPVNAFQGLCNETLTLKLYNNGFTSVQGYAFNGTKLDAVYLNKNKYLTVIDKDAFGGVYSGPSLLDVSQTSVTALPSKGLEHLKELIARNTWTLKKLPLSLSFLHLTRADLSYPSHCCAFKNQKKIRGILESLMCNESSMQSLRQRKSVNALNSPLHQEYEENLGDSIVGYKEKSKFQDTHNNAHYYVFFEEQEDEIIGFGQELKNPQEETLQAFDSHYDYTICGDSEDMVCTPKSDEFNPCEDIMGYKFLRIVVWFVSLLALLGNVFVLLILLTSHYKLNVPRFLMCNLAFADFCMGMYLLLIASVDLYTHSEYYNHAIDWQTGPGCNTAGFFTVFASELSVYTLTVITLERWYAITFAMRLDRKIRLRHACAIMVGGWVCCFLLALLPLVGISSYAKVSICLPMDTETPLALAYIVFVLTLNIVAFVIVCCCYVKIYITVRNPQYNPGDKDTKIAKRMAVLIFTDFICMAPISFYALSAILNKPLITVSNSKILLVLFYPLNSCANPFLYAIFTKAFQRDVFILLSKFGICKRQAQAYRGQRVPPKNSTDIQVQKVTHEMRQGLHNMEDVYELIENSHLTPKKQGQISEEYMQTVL
#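 HEK 293 cells stably expressing TSHR and a cAMP-gated CNG channel; parental CNG-only cells as counterscreen. Cells preloaded 60 min with membrane potential dye plus 100 uM RO 20-1724, then compound 30 min; fluorescence read at 590 nm.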
# GBA mod: Glucocerebrosidase; purified enzyme, resorufin glucoside fluorescence (screen aimed at inhibitors), 20 min; Potency, µM; hit rate 1.1% among 48,000; AID 360, 2006; in the data active means potency below about 15 µM; inconclusive means mostly about 16 µM to 33 µM;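 further: the screen sought inhibitors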
#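 Compounds titrated against 0.2 nM normal enzyme, 30 uM resorufin beta-D-glucopyranoside substrate, citrate/phosphate buffer with taurocholate and tween-20, pH 5.9. Reaction ran 20 min at room temperature; fluorescence (Ex 548/Em 600) gave AC50.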
# An asterisk follows results filed as active; i = inactive; ? = inconclusive; nt = no result given; ! = not active in a repeat; [ ] = dose if it differs, or a comment. Only some compounds are listed: those with a hit (about 4% of all), similar ones and a draw of the others. Potency means the concentration at half of the fitted maximal effect.
SMILES,Bst PK mod,HEK293 cAMP ctrl,TSHR ag,GBA mod
Cc1nc2c(C(=O)NCc3ccco3)cnn2c(C)c1Cc1ccc(F)cc1Cl,>57,25µM*,?,>77
CCOC(=O)CNc1c(-c2ccc(O)cc2)nc2ccccn12,>57,?,?,?
CCC(=O)Nc1ccc(C(=O)Nc2cccnc2)cc1,>57,2%,-1%,6.6*
Cc1ccc(C)c2[nH]c(=O)c(CN(CC3CCCO3)C(=O)NC3CCCCC3)cc12 (stereo unspecified),>57,4µM*,?,>77
O=C(CSCc1ccccc1Cl)N1CCN(c2ccccn2)CC1,>57,21%,nt,15*
CCOc1ccccc1NC(=O)c1ccccc1-c1nc(-c2ccccc2)no1,>57,16µM*,?,>77
Cc1ccc2oc(-c3cccc(NC(=O)C4CCCO4)c3)nc2c1 (stereo unspecified),i,23%,4%,>77
Cn1c(NCc2ccco2)nc2c1c(=O)n(Cc1ccc(Cl)c(Cl)c1)c(=O)n2C,1.9*,nt,nt,nt
O=C(Oc1ccccc1)N1CCC2(CCCN(c3ccccn3)C2)CC1,nt,20µM*,?,nt
CN[C@@H](c1ccncc1)[C@@H](NC)c1ccncc1,nt,12%[11.4 µM],-4%[11.4 µM],nt
C/C(=C\COc1cc(=O)[nH]c2ccccc12)CC[C@@H](O)C(C)(C)O,nt,-4%,1%,nt
CN[C@H](CC(=O)O)C(=O)O,nt,0%,0.79µM*!,nt
COc1ccc(N(CC(=O)NC2CCCC2)C(=O)Cn2nnc(-c3ccc(F)cc3)n2)cc1OC,>57,14%,7%,8.6*
O=C(c1ccco1)N1CCN(S(=O)(=O)c2ccc(S(=O)(=O)NC3CCCCC3)cc2)CC1,>57,1.6µM*,?,>77
Cc1noc(C)c1S(=O)(=O)Nc1ccc(C(=O)NC2CCCCCC2)cc1,>57,5%,-1%,5.8*
Cc1cc(NC(=O)c2ccc(N(C)S(=O)(=O)c3ccccc3)cc2)no1,>57,?,?,15*
COc1ccc(C2C3=C(CC(c4ccco4)CC3=O)Nc3ccccc3N2C(C)=O)cc1 (stereo unspecified),nt,7%,4%,nt
CC(CCc1nc2ccccc2s1)(c1ccc(O)cc1)c1ccc(O)cc1,nt,-7%[11.4 µM],-3%[11.4 µM],nt
COc1cc(-c2nnc(COc3ccc4cc(Br)ccc4c3)o2)cc(OC)c1OC,nt,11%,21%,nt
CSc1nc(C)c(C(=O)Nc2ccccc2)c(C)c1C#N,>57,25µM*,?,>77
CC1(Cc2cn(CCC#N)c3ccccc23)OCCO1,>57,15%,16µM*,14*
CN(CCC(=O)O)S(=O)(=O)c1ccccc1,nt,7%[11.4 µM],8%[11.4 µM],nt
CCOC(=O)C1=C(C)OC(N)=C(C#N)C1c1ccsc1 (stereo unspecified),>57,20µM*,?,>77
CC1(C)N=C(N)N=C(N)N1c1cccc(CSc2ccccc2)c1,nt,-6%[11.4 µM],2%[11.4 µM],nt
COc1ccc(-c2cc(=O)c3ccccc3s2)cc1,0.88*,?,?,>77
SMILES,Bst PK mod,HEK293 cAMP ctrl,TSHR ag,GBA mod
O=S(=O)(c1ccc(S(=O)(=O)N(Cc2ccco2)Cc2ccccc2Cl)cc1)N1CCCC1,>57,15%,nt,>77
COC(=O)[C@@]1(Cc2ccc(F)cc2)[C@H]2c3cc(C(=O)N4CCCC4)n(CCSCCO)c3C[C@H]2CN1C(=O)c1ccccc1,nt,16%,11%,nt
O=S(=O)(c1ccc2c(c1)OCCO2)N(Cc1ccc(F)cc1)Cc1nnc(-c2cccs2)o1,>57,2µM*,?,>77
Cc1cnc(NC(=O)COc2ccccc2Cl)s1,1.4*,2%,-12%,>77
O=C(O)C(Sc1ccc(Cl)cc1)Sc1ccc(Cl)cc1,nt,23%[11.4 µM],10%[11.4 µM],nt
N#Cc1nc(-c2ccc(OCc3ccccc3)cc2)oc1NCCN1CCOCC1,4.5*,-5%,-8%,i
O=c1c(-c2ccc3c(c2)OCCO3)coc2cc(O)cc(O)c12,6*,?,?,>77
CCOc1ccc2nc(NCCNC(=O)C3CC3)c(C)cc2c1,nt,?,?,i
COc1cccc(-c2nc(CS(=O)(=O)CC(=O)Nc3cccc(C)c3C)c(C)o2)c1,nt,25µM*,?,nt
